Assay results as given in PubChem BioAssay (NCI).
About 83,000 compounds went through this panel and 20% of them were active in at least one assay; those are over-represented in the sample as a whole.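 How to read the values: 0–100, growth inhibition (40 = 60% inhibited); 0, no net growth; -100 to 0, cell death (-40 = 40% of starting cells died; -100 = all dead).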 Values without a mark were called inactive. Active and inactive are the calls of the source. How the source made its calls: active means growth percent below 10; inactive means the rest.

Columns and labels:
Test in all cases: NCI-60 one-dose screen, 48 h (100 = growth as untreated, 0 = no growth, -100 = all killed)
Conditions in all cases: 10 µM unless noted
SR leukemia = tested on: SR leukemia
RPMI-8226 leukemia = tested on: RPMI-8226 leukemia
OVCAR-8 ovarian = tested on: OVCAR-8 ovarian
OVCAR-5 ovarian = tested on: OVCAR-5 ovarian
OVCAR-4 ovarian = tested on: OVCAR-4 ovarian
SK-OV-3 ovarian = tested on: SK-OV-3 ovarian
IGROV1 ovarian = tested on: IGROV1 ovarian
OVCAR-3 ovarian = tested on: OVCAR-3 ovarian
HS 578T breast = tested on: HS 578T breast
NCI/ADR-RES ovarian = tested on: NCI/ADR-RES ovarian
T-47D breast = tested on: T-47D breast
BT-549 breast = tested on: BT-549 breast
MDA-MB-435 melanoma = tested on: MDA-MB-435 melanoma
SW-620 colon = tested on: SW-620 colon
MCF7 breast = tested on: MCF7 breast
HCT-116 colon = tested on: HCT-116 colon
HCC-2998 colon = tested on: HCC-2998 colon
KM12 colon = tested on: KM12 colon

Row | Compound | growth (SR leukemia) | growth (RPMI-8226 leukemia) | growth (OVCAR-8 ovarian) | growth (OVCAR-5 ovarian) | growth (OVCAR-4 ovarian) | growth (SK-OV-3 ovarian) | growth (IGROV1 ovarian) | growth (OVCAR-3 ovarian) | growth (HS 578T breast) | growth (NCI/ADR-RES ovarian) | growth (T-47D breast) | growth (BT-549 breast) | growth (MDA-MB-435 melanoma) | growth (SW-620 colon) | growth (MCF7 breast) | growth (HCT-116 colon) | growth (HCC-2998 colon) | growth (KM12 colon)
1 | O=C(c1cccc(N2CCOCC2)n1)c1c[nH]c2ccccc12 | 95.7% | 96.6% | 89.9% | 105% | 82.3% | 164% | 70% | 91% | 89.2% | 97.2% | 70.7% | 117% | 99.7% | 94.1% | 66% | 97.7% | 113% | 90.5%
2 | O=C(/C=C/c1cn(-c2ccccc2)nc1-c1ccccc1)CCC(=O)NO | 82.3% | 99.3% | 97.2% | 118% | 112% | 98.8% | 104% | 99% | 95.3% | 101% | 96.7% | 101% | 112% | 108% | 91.6% | 84% | 111% | 96.9%
3 | CCOc1ccc(/C=C/C(=O)c2cccc(OCCCOc3cccc(C(=O)/C=C/c4ccc(OCC)cc4)c3)c2)cc1 | 90.1% | 93.6% | 85.9% | 107% | 69.1% | 103% | 78.7% | 85.5% | 90.2% | 86.5% | 63.4% | 92.1% | 79.7% | 98% | 84.5% | 81.7% | 94.9% | 93%
4 | CCN(CC)C(=O)CC1=C(C)/C(=C/c2[nH]c(-c3ccc[nH]3)cc2OC)N=C1C | -30% (active) | 13.7% | 16.1% | 51.4% | 43.9% | 22.4% | 30.6% | 11.1% | 10.9% | 18.3% | 33.4% | 21.4% | 17.2% | 15.2% | 19.3% | 1.94% (active) | 30.4% | 13.9%
5 | CCN(CC)C(=O)C1=C(C)NC(=O)NC1c1ccc2c(c1)OCO2 (stereo unspecified) | 105% | 102% | 106% | 105% | 111% | 111% | 99.6% | 113% | 96.7% | 104% | 104% | 111% | 108% | 105% | 97.4% | 110% | 114% | 112%
6 | COc1cc2ncnc(Nc3ccc(S(=O)(=O)Nc4nccs4)cc3)c2cc1OCCCN1CCCC1 | 99.1% | 107% | 99.7% | 109% | 110% | 98.6% | 110% | 109% | 110% | 108% | 105% | 105% | 99.7% | 103% | 99.6% | 97.3% | 112% | 121%
7 | CCOC(=O)C#Cc1c(C(=O)OCC)nnn1[C@@H]1O[C@H](COC)[C@@H](OC)[C@H]1OC | 8.26% (active) | 62.5% | 104% | 90.1% | 73.5% | 92.6% | 95.1% | 15.5% | 97% | 109% | 15.2% | 98.7% | 98.7% | -38.7% (active) | 8.52% (active) | 84% | 128% | 105%
8 | C=C(C)[C@@H]1CC[C@]2(C(=O)Nc3ccccn3)CC[C@]3(C)[C@H](CC[C@@H]4[C@@]5(C)CCCNC(C)(C)[C@@H]5CC[C@]43C)[C@@H]12 | -29.5% (active) | -46% (active) | 12.4% | 70.7% | 8.81% (active) | 32.2% | 35.4% | 20.9% | 26.9% | 61% | 25.9% | 25.7% | 2.12% (active) | -31.7% (active) | 8.22% (active) | -43.4% (active) | 5.09% (active) | 10.6%
9 | O=C(NC1CCC(Br)CC1)C1CCCC(S(=O)(=O)NC2CCCCC2)C1 (stereo unspecified) | 21.1% [25 µM] | 2.82% [25 µM] (active) | 7.56% [25 µM] (active) | 39.2% [25 µM] | 4.59% [25 µM] (active) | 1.87% [25 µM] (active) | 27.4% [25 µM] | 14.3% [25 µM] | 46.1% [25 µM] | 3.69% [25 µM] (active) | -9.71% [25 µM] (active) | 21.6% [25 µM] | 14.4% [25 µM] | 31.2% [25 µM] | 6.38% [25 µM] (active) | 17% [25 µM] | 24.6% [25 µM] | 16.9% [25 µM]
10 | O=C(/C=C/C12c3ccccc3C(c3ccccc31)C1C(=O)NC(=O)C12)c1ccco1 (stereo unspecified) | 13% | -7.21% (active) | 5.8% (active) | 44.3% | 53.4% | 42.7% | 26.5% | 11.7% | 31.4% | 42.3% | 18.6% | 19.3% | 0.633% (active) | 27.4% | 12.8% | 7.57% (active) | 103% | 12.9%
11 | Cc1ccccc1N1CCN(C(=S)c2ccccc2)CC1 | 104% | 115% | 96.4% | 93.4% | 90.6% | 98.1% | 57.2% | 108% | 106% | 102% | 89.1% | 88.5% | 103% | 98.3% | 88.2% | 91.9% | 75.3% | 112%
12 | O=C(Nc1cccnc1Nc1ccc(Cl)cc1)c1cn(Cc2cccc(Oc3ccccc3)c2)nn1 | 21.5% | 40.9% | 53.8% | 101% | 83.9% | 53% | 77.6% | 30.7% | 39.9% | 14.4% | 48.1% | 52.2% | -30.2% (active) | 36.5% | 19.6% | 23.4% | 63.9% | 31.8%
13 | O=C(OCc1ccc2c(Cl)cc(Cl)c(O)c2n1)N1CCN(C(=O)c2cc3ccccc3[nH]2)CC1 | 25.3% | 40.6% | 23.8% | 41.3% | 19.6% | 31.2% | 18.5% | 30.6% | 43.5% | 7.03% (active) | 23.5% | 50.6% | 39.1% | 25.8% | 25.3% | 20.3% | 55% | 20.7%
14 | CCn1cc(C(=O)O)c(=O)c2cc(F)c(N3CCN(CC(=O)Nc4ccccc4)C(C)C3)c(F)c21 (stereo unspecified) | 109% | 102% | 98.3% | 98.3% | 82.4% | 90.7% | 103% | 104% | 91.1% | 96.7% | 95.4% | 106% | 97.1% | 105% | 92.7% | 99.9% | 99.9% | 99.9%
15 | O=c1oc2c(cnc3ccccc32)cc1-c1cccc(Cl)c1 | 93% | 101% | 109% | 94% | 102% | 105% | 106% | 112% | 105% | 103% | 107% | 115% | 97% | 106% | 99.2% | 105% | 109% | 110%
16 | CN(C)Cc1ccc(NC(=O)c2cncc(C#Cc3cnc(N)c4ncccc34)c2)cc1C(F)(F)F | -4.79% (active) | -40.4% (active) | -32.8% (active) | -84.8% (active) | -60.1% (active) | 105% | 70.8% | 102% | 70.5% | 72.4% | 99% | 102% | -75.1% (active) | -78.7% (active) | -72.4% (active) | 47.7% | 3.86% (active) | -40.4% (active)
17 | O=C1C=CC2(O)OC/C(=C\c3ccccc3)C(O)=C2C1=O (stereo unspecified) | 6.55% (active) | 0.943% (active) | 8.41% (active) | 29.3% | 30.4% | 86.6% | -13% (active) | 11.7% | 39% | 16.7% | -19.8% (active) | -1.66% (active) | 15.8% | 5.52% (active) | 23.4% | -9.7% (active) | 80.6% | -16.9% (active)
